In PubChem BioAssay (Tox21):
Records with an inconclusive call do not appear. Activity calls are given as the source filed them. Unless noted, the call rests on the fitted dose curve.

Columns and labels:
[1] = Nuclear factor erythroid 2-related factor 2/antioxidant responsive element (Nrf2/ARE) small molecule agonists: qHTS cell viability counter screen in human keratinocytes (AID 1919968; active means well fitted curve in the direction sought with a large enough effect in the repeat runs; an effect the other way counts as inactive or inconclusive; further: nearly all actives have a fitted effect of over 55% in size)
Method in brief: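 HaCaT ARE reporter line, 1,500 cells/well; 5 h settle, 37 C/5% CO2; cpd in DMSO pinned; 23 h exposure; CellTiter-Fluor, 1 h; fluorescence.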

[2] = biological target: Gonadotropin-releasing hormone receptor (Homo sapiens) (UniProt P30968); assay: Human gonadotropin-releasing hormone receptor (GnRHR) small molecule agonists, calcium flux assay in GnRHR-HEK293 cells (AID 1920063); further: nearly all actives have a fitted effect of over 35% in size
Chain of Gonadotropin-releasing hormone receptor (Homo sapiens) (P30968 whole entry, looked up): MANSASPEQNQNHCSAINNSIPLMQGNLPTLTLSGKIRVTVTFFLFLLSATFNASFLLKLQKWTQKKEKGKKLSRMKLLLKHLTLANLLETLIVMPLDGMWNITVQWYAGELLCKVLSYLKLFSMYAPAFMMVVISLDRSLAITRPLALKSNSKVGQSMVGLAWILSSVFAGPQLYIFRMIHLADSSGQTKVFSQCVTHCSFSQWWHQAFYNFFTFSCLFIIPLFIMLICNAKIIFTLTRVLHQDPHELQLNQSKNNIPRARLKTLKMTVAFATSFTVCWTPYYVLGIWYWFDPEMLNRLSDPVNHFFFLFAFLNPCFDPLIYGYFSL
Method in brief: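 GnRHR-HEK293, 1500 cells/well, 18 h 37 C/5% CO2; Ca dye 1 h 37 C; cpd pinned (DMSO), agonist mode; kinetic FL 480/540, 3 min, 1 s reads; 15 conc, n=3.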

[3] = biological target: KiSS-1 receptor (Homo sapiens) (UniProt Q969F8); assay: Human kisspeptin (KISS1R) small molecule agonists, calcium flux assay in KISS1R-HEK293 cells (AID 1920064; active means well fitted curve in the direction sought with a large enough effect in the repeat runs; an effect the other way counts as inactive or inconclusive)
Chain of KiSS-1 receptor (Homo sapiens) (Q969F8 whole entry, looked up): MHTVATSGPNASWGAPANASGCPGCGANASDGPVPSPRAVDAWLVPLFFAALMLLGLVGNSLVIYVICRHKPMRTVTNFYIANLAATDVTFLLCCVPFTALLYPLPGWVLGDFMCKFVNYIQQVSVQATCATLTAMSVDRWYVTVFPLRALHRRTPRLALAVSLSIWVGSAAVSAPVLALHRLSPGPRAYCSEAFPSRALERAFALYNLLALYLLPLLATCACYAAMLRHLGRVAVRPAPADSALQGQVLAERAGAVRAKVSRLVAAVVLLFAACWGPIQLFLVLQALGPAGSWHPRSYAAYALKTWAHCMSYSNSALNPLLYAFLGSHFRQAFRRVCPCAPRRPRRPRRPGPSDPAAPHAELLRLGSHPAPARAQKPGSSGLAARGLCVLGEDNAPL
Method in brief: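 Stable human KISS1R HEK293 line; 18 h plating, 37 C/5% CO2; calcium dye 1 h 37 C; compound pin transfer; kinetic fluorescence Ex/Em 480/540, 3 min.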

[4] = G protein-coupled receptor (GPCR) small molecule agonists, calcium flux assay: HEK293 wild type cell line counter screen (AID 1920065)
Method in brief: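 Kinetic fluorescence at Ex/Em 480/540, recorded every second over 3 min, served as the read-out after compound addition. Each compound was tested at 15 concentrations in triplicate on cells pre-loaded with calcium dye for 1 h.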

[5] = p53 small molecule agonists, cell-based qHTS assay with human liver microsomes (AID 1963577)
Method in brief: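 Fluorescence of the beta-lactamase reporter in p53RE-bla cells, detected with LiveBLAzer substrate (2 h, room temperature, dark), served as the read-out after 16 h compound exposure at 37 C with human liver microsomes and NADPH, each 0.5 mg/mL final.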

[6] = p53 small molecule agonists, cell-based qHTS assay with rat liver microsomes (AID 1963578)
Method in brief: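 Cells carrying a p53 response element–beta-lactamase reporter were plated and rested 5 h, then dosed with compound in DMSO plus rat liver microsomes and NADPH, each at 0.5 mg/mL final. After 16 h at 37 C, LiveBLAzer substrate was added for 2 h.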

[7] = p53 small molecule agonists, cell-based qHTS assay with human liver microsomes: qHTS cell viability counter screen (AID 1963579); further: nearly all actives have a fitted effect of over 45% in size
Method in brief: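 Cytotoxicity counter screen: p53RE-bla, 4,000 cells/well; 5 h settle, 37 C/5% CO2; cpd + HLM 0.5 mg/mL + NADPH 0.5 mg/mL (final); 16 h, 37 C; CellTiter-Glo, 30 min RT, luminescence.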

[8] = p53 small molecule agonists, cell-based qHTS assay with rat liver microsomes: qHTS cell viability counter screen (AID 1963580); further: nearly all actives have a fitted effect of over 45% in size
Method in brief: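 p53RE-bla HCT-116 cells were exposed 16 h at 37 C to compounds with rat liver microsomes (0.5 mg/mL) and NADPH (0.5 mg/mL). Viability was measured in the same wells as ATP content by CellTiter-Glo luminescence.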

[9] = p53 small molecule agonists, cell-based qHTS assay: qHTS cell viability counter screen (AID 1963581); further: nearly all actives have a fitted effect of over 45% in size
Method in brief: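 HCT-116 p53RE-bla cells, 4,000/well, plated 5 h before compound pin transfer; 16 h at 37 C; bla substrate 2 h RT; then CellTiter-Glo, 30 min RT, luminescence.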

[10] = p53 small molecule agonists, cell-based qHTS assay (AID 1963582; active means well fitted activation curve with a large enough effect in the signal ratio in the repeat runs, not every such curve was filed as active; the % refers to the signal ratio)
Method in brief: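 Reporter line: p53RE-bla. Pre-incubation 5 h, 37 C, 5% CO2; compound (DMSO, pin tool) 16 h, 37 C; B/G FRET substrate 2 h RT; fluorescence intensity read.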

[11] = biological target: 5-hydroxytryptamine receptor 2A (Homo sapiens) (UniProt P28223); assay: 5-hydroxytryptamine receptor 2A (HTR2A) small molecule antagonists, cell-based qHTS assay (AID 1963586); further: nearly all actives have a fitted effect of over 45% in size
Chain of 5-hydroxytryptamine receptor 2A (Homo sapiens) (P28223 whole entry, looked up): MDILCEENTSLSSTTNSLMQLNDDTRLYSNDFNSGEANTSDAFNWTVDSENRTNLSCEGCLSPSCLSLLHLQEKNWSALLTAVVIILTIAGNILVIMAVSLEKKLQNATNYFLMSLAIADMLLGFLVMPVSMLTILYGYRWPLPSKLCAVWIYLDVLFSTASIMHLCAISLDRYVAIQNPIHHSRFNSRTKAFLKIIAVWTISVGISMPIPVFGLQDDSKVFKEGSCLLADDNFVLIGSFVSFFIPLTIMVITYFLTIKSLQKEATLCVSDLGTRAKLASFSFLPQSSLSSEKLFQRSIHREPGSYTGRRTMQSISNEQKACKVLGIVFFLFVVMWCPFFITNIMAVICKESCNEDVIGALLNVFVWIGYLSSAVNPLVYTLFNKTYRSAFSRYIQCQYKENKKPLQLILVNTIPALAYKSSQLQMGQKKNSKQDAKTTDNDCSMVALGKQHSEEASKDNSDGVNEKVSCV
Method in brief: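 Antagonist-mode intracellular calcium assay: DOI (4 nM) added after 5 min compound pre-incubation at room temperature to dye-loaded HTR2A-CHO cells. Fluorescence followed for 3 min, sampled every second.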

[12] = biological target: 5-hydroxytryptamine receptor 2A (Homo sapiens) (UniProt P28223); assay: 5-hydroxytryptamine receptor 2A (HTR2A) small molecule agonists, cell-based qHTS assay (AID 1963587); further: nearly all actives have a fitted effect of over 30% in size
Method in brief: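 CHO cells stably expressing human HTR2A, plated 18 h, loaded with calcium dye 1 h at 37 C. Agonist mode: compounds added and intracellular calcium fluorescence recorded kinetically for 2 min at 1 sec intervals.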

[13] = biological target: Muscarinic acetylcholine receptor M1 (Homo sapiens) (UniProt P11229); assay: Cholinergic receptor muscarinic 1 (CHRM1) small molecule antagonists, cell-based qHTS assay (AID 1963588); further: nearly all actives have a fitted effect of over 40% in size
Chain of Muscarinic acetylcholine receptor M1 (Homo sapiens) (P11229 whole entry, looked up): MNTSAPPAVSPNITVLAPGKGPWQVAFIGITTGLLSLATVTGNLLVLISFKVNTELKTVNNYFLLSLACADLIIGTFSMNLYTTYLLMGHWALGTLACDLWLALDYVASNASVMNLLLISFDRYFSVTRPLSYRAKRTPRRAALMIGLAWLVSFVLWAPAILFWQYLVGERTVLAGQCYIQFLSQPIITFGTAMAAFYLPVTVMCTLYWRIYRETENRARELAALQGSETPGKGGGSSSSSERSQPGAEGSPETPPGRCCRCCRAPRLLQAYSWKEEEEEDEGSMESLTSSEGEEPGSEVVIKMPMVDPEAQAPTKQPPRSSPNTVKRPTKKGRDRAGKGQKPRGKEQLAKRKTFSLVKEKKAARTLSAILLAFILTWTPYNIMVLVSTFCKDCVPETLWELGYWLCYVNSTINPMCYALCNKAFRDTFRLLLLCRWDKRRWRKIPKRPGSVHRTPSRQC
Method in brief: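 CHRM1-CHO calcium-flux assay, antagonist mode. Cells were seeded 18 h, dye-loaded 1 h at 37 C and given compound for 5 min at RT, then acetylcholine was added at 50nM. FDSS fluorescence was read 3 min; 15 concentrations, three runs.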

[14] = biological target: Muscarinic acetylcholine receptor M1 (Homo sapiens) (UniProt P11229); assay: Cholinergic receptor muscarinic 1 (CHRM1) small molecule agonists, cell-based qHTS assay (AID 1963589); further: nearly all actives have a fitted effect of over 35% in size
Method in brief: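 Human M1 in stable CHO line; 18 h plating, 1 h dye load 37 C; cpd added (agonist mode); Ca2+ fluorescence kinetic read, 1 s intervals; 15 conc, 3 runs.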

[15] = cAMP Responsive Elements (CRE) small molecule agonists, cell-based qHTS assay (AID 1963590)
Method in brief: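 HEK 293T CRE-bla, 2,000 cells/well, 18 h preincubation 37 C/5% CO2; cpds (DMSO) pinned, 3 h; LiveBLAzer B/G FRET substrate, 2 h RT.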

[16] = biological target: Beta-2 adrenergic receptor (Homo sapiens) (UniProt P07550); assay: Adrenergic beta2 receptor (ADRB2) small molecule antagonists, cell-based qHTS assay (AID 1963592); further: series mostly up to about 92 µM; nearly all actives have a fitted effect of over 50% in size
Chain of Beta-2 adrenergic receptor (Homo sapiens) (P07550 whole entry, looked up): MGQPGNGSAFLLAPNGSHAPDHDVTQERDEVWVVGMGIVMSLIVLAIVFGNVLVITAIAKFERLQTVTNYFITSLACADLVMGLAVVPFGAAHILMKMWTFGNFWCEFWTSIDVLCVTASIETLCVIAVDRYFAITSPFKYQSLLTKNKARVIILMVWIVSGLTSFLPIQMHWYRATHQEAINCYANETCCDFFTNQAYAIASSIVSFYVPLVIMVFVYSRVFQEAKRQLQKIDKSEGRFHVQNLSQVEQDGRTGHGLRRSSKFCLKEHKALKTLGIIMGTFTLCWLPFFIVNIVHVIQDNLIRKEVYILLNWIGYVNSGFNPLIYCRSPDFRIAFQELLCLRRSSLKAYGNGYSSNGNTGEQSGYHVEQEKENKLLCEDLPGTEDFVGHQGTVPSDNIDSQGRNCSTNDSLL
Method in brief: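 Cells (CHO, stable ADRB2 overexpression) incubated 18-20hr at 37C; compounds added from DMSO; agonist mix (1nM isoproterenol, 100uM IBMX, 25uM Ro-20-1724) added; 0.5hr RT; d2-cAMP and anti-cAMP-cryptate added; 1hr RT; 665/615 nm read.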

[17] = biological target: Beta-2 adrenergic receptor (Homo sapiens) (UniProt P07550); assay: Adrenergic beta2 receptor (ADRB2) small molecule agonists, cell-based qHTS assay (AID 1963593);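 further: CHO cells stably overexpressing human ADRB2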
Method in brief: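 CHO cells stably over-expressing ADRB2 were plated overnight at 37C, then dosed with compounds plus a stimulation mix containing 100uM IBMX and 25uM Ro-20-1724 for 0.5hr at room temperature. cAMP was measured by HTRF competition, 1hr.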

[18] = biological target: D(2) dopamine receptor (Homo sapiens) (UniProt P14416); assay: Dopamine D2 receptor (DRD2) small molecule agonists, cell-based qHTS assay (AID 1963594); further: nearly all actives have a fitted effect of over 35% in size
Chain of D(2) dopamine receptor (Homo sapiens) (P14416 whole entry, looked up): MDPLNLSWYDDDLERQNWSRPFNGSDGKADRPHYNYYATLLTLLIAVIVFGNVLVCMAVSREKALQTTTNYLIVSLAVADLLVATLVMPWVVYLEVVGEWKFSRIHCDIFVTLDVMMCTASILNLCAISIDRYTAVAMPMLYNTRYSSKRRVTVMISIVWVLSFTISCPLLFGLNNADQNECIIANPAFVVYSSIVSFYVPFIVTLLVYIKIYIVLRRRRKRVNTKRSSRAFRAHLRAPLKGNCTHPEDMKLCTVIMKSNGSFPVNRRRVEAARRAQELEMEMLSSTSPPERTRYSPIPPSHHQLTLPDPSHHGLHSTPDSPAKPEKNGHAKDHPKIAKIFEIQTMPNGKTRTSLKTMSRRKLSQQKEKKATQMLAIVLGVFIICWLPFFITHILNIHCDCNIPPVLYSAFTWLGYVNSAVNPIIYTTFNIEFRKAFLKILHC
Method in brief: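 HEK293 cells stably expressing human DRD2, pre-treated with PDE inhibitor Ro20-1724 (0.1 mM final) and compound 10 min at room temperature, then stimulated with NKH477 (200nM […]) for 30 min. cAMP read by HTRF (665/620 nm).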

[19] = biological target: D(2) dopamine receptor (Homo sapiens) (UniProt P14416); assay: Dopamine D2 receptor (DRD2) small molecule antagonists, cell-based qHTS assay (AID 1963595; active means well fitted inhibition curve with a large enough effect in the signal ratio in the repeat runs, with a control signal flat; the % refers to the signal ratio)
Method in brief: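 Stable D2 receptor HEK293 line, 24 h after seeding. Compound preincubated 10 min, then quinpirole (12 nM) with forskolin analogue NKH477 (200 nM), 30 min, room temperature. Detection by time-resolved FRET of cAMP.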

[20] = cAMP Responsive Elements (CRE) small molecule antagonists, cell-based qHTS assay (AID 1963591; active means well fitted inhibition curve with a large enough effect in the signal ratio in the repeat runs, not every such curve was filed as active; the % refers to the signal ratio)
Method in brief: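 Beta-lactamase reporter read by FRET substrate (LiveBLAzer B/G) after 2 h at room temperature. CRE-bla HEK293T cells had received compound plus 0.25 uM (final) NKH477 for 3 h at 37 °C.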

Measured: Potency

O=C(CN1CCNCC1)NC1CCCCC1
not listed: [20]
inactive: all other assays above

CCOB(OCC)OCC
not listed: [19] | [20]
inactive: all other assays above

CCCCOc1ccc(N)cc1
inactive: all assays above

CCC(C)(C)C1CCC(O)CC1 (centres undefined)
not listed: [17]
inactive: all other assays above

ClC(Cl)(Cl)c1ccc(C(Cl)(Cl)Cl)cc1
not listed: [17]
inactive: all other assays above

Cc1cccc(OCC(O)CNC(C)(C)C)c1C (centres undefined)
not listed: [16] | [17] | [18]
inactive: all other assays above

CCCCCC(CO)CCC (centres undefined)
inactive: all assays above

Cc1c(Nc2ncccc2C(=O)O)cccc1C(F)(F)F
inactive: all assays above

O=C1Nc2ccc([N+](=O)[O-])cc2C1=O
not listed: [16] | [17] | [19]
inactive: all other assays above

Oc1ccccc1-c1nnco1
not listed: [17]
inactive: all other assays above

COCCOC[C@H](CC1(C(=O)NC2CCC(C(=O)O)CC2)CCCC1)C(=O)Oc1ccc2c(c1)CCC2 (some centres undefined)
not listed: [17] | [20]
inactive: all other assays above

COc1ccnc2c1CCCCC2S(=O)c1nc2ccccc2[nH]1 (centres undefined)
inactive: all assays above

CCC(C)OC(=O)N1CCCCC1CCO (centres undefined)
not listed: [17]
inactive: all other assays above

C[C@]12C(=O)OC(=O)[C@H]1[C@H]1C=C[C@@H]2C1
not listed: [17]
inactive: all other assays above
